Composite z-score data for 36 molecules are collected here from PubChem BioAssay.

This assay in a line: small-molecule microarray binders of probe aShh, primary screen, biochemical, biotinylated probe, 635/667 nm fluorescence (AID 1114).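 Also: probe is biotin-labelled aShh protein from a stem cell growth factor screen; measures binding of labelled protein to compounds printed on the slide; score merges feature fluorescence at 667 nm with signal-to-noise.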 Conditions: higher = more signal.
For `COC(=O)c1nc2oc1CC[C@@H](CO)NC(=O)N(C)Cc1cnnn1C[C@H](Cc1ccccc1)NC2=O`, the composite z-score was -0.0035. Molecule `CCOC(=O)C1=CC[C@@H](c2cccc(Cl)c2)N(S(=O)(=O)c2ccc(C)cc2)C1` came in with a composite z-score of -0.0035. `C=C(COC)/C(=C/C[C@H](OC(=O)c1ccncc1)c1ccccc1OCCO)c1cnc2ccccc2c1` showed a composite z-score of -0.0626.

Molecule `C[C@@H]1ON(c2ccc(C(=O)OC(C)(C)C)cc2)[C@H](c2ccc(O)cc2)[C@H]1C(=O)N1C(=O)OC[C@H]1Cc1ccccc1` registered a composite z-score of -0.138. For `CC(C)N1C(=O)C[C@@](C(=O)NCCCN(C)C)(c2ccc([N+](=O)[O-])cc2)[C@H]1c1ccc(CO)cc1`, the composite z-score was determined as 0.0062.

On to `COC(=O)C(CC#Cc1ccc2c(c1)[C@]1(C(=O)N2)[C@H](C(=O)N2CCN(c3ncccn3)CC2)[C@H]2C(=O)O[C@H](c3ccccc3)[C@H](c3ccccc3)N2[C@@H]1c1ccc(OCCO)cc1)C(=O)OC`, for which the composite z-score was -0.144.

For the molecule `CN(C)CCCNC(=O)[C@@]1(C)c2ccccc2C(=O)N(Cc2ccccc2)[C@H]1c1ccc(CO)cc1`, the composite z-score is -0.138. Then `CC(C)C(=C=CC[C@H](O)c1cccc(OCCO)c1)C[C@H](O)c1cc(Cl)cc(Cl)c1O`, with 0.23. `COCCCNC(=O)[C@@]1(Cc2ccccc2N=[N+]=[N-])N=C(c2ccc(OCCCO)cc2)O[C@H]1c1ccccc1` showed a composite z-score of 0.142. Then `COc1ccc([Si](C)(C)[C@@H]2[C@@H](CC(=O)N3Cc4ccccc4C[C@H]3CO)O[C@]3(C(=O)N(Cc4cccc(N5C(=O)c6cccc7cccc5c67)c4)c4ccccc43)[C@H]2C)cc1`, with -0.17; and `COc1ccc([Si](C)(C)[C@@H]2[C@@H](CC(=O)N(CCO)Cc3ccccc3)O[C@]3(C(=O)N(Cc4cccc(N5CCOC5=O)c4)c4ccccc43)[C@H]2C)cc1`, with -0.0011. Then `CC(=O)c1ccc(C(O)C2C=CC3C(=O)N(c4ccccc4)C(=O)C3N2Nc2ccc(C#N)cc2)cc1` (stereo unspecified), with 0.149; and `COC1OC[C@]2(C)[C@H]3C4=C(CN2C(=O)OC(C)(C)C)[C@H](C)C(CO)C(CO)C4CC[C@@H]13` (stereo partly specified), with 0.605; and `COCCCNC(=O)[C@@]1(Cc2ccccc2CN=[N+]=[N-])N=C(c2ccc(OCCCO)cc2)O[C@H]1c1ccccc1`, with 0.313. Then `COc1cc(CO)cc(I)c1O[C@H]1C=C(C(=O)NCCO)C[C@@H](NCc2ccc(F)cc2)[C@@H]1O`, with 0.0684; and `C=CCC(OC(C)=O)[C@@H]1[C@@H](N(Cc2cccc3ccccc23)C(=O)Cc2ccc(F)cc2)c2cc(OCCCO)ccc2N1C(=O)c1ccc2ccccc2n1` (stereo partly specified), with -0.123. For `[N-]=[N+]=Nc1ccccc1[C@H]1OC(c2ccc(OCCCO)cc2)=N[C@@]1(Cc1ccccc1)C(=O)N1CCCCC1`, the composite z-score amounted to 0.204. The molecule `O=C(NCc1ccccc1)[C@@H]1c2ccccc2C(=O)N(Cc2ccccc2C(F)(F)F)[C@H]1c1ccc(CO)cc1` showed a composite z-score of -0.419.

`CC=CC(O)C1C=CC2C(=O)N(c3ccccc3)C(=O)C2N1Nc1ccccc1F` (stereo unspecified): the composite z-score came out at 0.429. Turning to `O=C1O[C@H](c2ccccc2)[C@H](c2ccccc2)N2[C@H]1[C@@H](C(=O)O)[C@]1(C(=O)Nc3ccc(C#CC4=CCCCC4)cc31)[C@H]2c1ccc(O)cc1`, the composite z-score was found to be 0.0284. Regarding `C=CCOC(=O)[C@H]1[C@@H]2C(=O)O[C@@H](c3ccccc3)[C@@H](c3ccccc3)N2[C@@H](c2ccc(OCCOC(=O)[C@@H]3C[C@@H]4C(=O)N5CCC[C@H]5C(=O)N4[C@@H]3c3ccc(O)cc3)cc2)[C@]12C(=O)Nc1ccc(I)cc12`, the composite z-score was -0.155. For `CCCC[C@@H]1C[C@H]1[C@@H](NC(=O)c1ccccc1)c1ccc(C(F)(F)F)cc1`, the composite z-score is -0.296. Then `C=C(C)c1cc2c(c(CCCCCC)n1)[Si](C(C)C)(C(C)C)OC2`, with -0.123; and `COC(=O)[C@@]1(Cc2ccc(OC)cc2)[C@@H]2C(=CC(=O)[C@H]2CC(=O)C(=O)N(C)C)CN1C(=O)c1ccccc1`, with 0.1; and `COC(=O)c1cn(C[C@@H](Cc2ccccc2)NC(=O)N[C@H](CO)CCc2oc(C(C)=O)c(C(=O)OC)c2C(=O)OC)nn1`, with -0.283. On to `COCCOC(=O)N1C(=O)[C@@]2(c3cc(C#CC4(O)CCCCCC4)ccc31)[C@H](c1ccc(O)cc1)N1[C@H](c3ccccc3)[C@H](c3ccccc3)OC(=O)[C@H]1[C@@H]2C(=O)NC[C@H](O)c1ccccc1`, for which the composite z-score came to 0.14. `C=C(C)C1CCC(C(O)C2C=CC3C(=O)N(C)C(=O)C3N2N2CCCCC2)CC1` (stereo unspecified): the composite z-score stood at 0.413. Then `CC(C)(C)N1CC=CC23O[C@@H]4C=CCOC(=O)[C@@H]4[C@H]2C(=O)N(CCCCCCO)[C@@H]3C1=O` (stereo partly specified), with -0.291; and `COc1ccc(-c2cc3c(c(CCc4ccccc4)n2)[Si](C(C)C)(C(C)C)OC3)cn1`, with -0.147; and `C=CCOC(=O)[C@H]1[C@@H]2C(=O)O[C@@H](c3ccccc3)[C@@H](c3ccccc3)N2[C@@H](c2ccc(OCCOC(=O)[C@@H]3C[C@@H]4C(=O)N[C@@H](CCCCNC(C)=O)C(=O)N4[C@@H]3c3ccc(O)cc3)cc2)[C@]12C(=O)Nc1ccc(I)cc12`, with 0.131.

`COc1ccc(CCNC(=O)[C@@]2(Sc3ccc(C)cc3)CC(=O)N(C3Cc4ccccc4C3)[C@@H]2c2ccc(CO)cc2)cc1`: the composite z-score was determined as 0.171. Then `COCCCNC(=O)[C@@]1(Sc2ccc(C)cc2)CC(=O)N(C2CCCCC2)[C@@H]1c1ccc(CO)cc1`, with -0.0643; and `COCCCNC(=O)[C@]1(CCS(=O)(=O)c2ccccc2)N=C(c2ccc(OCCCO)cc2)O[C@@H]1c1ccccc1N=[N+]=[N-]`, with 0.203; and `CN(C)CCCNC(=O)[C@@H]1c2ccccc2C(=O)N(Cc2ccccc2Cl)[C@H]1c1ccc(CO)cc1`, with -0.114. Take `CO[C@H]1O[C@H](CO)[C@@H](OC(=O)Nc2ccccc2-c2ccccc2)[C@H](OC(=O)Nc2ccc3c(c2)OCO3)[C@H]1OC(=O)Nc1ccc2c(c1)OCO2`: the composite z-score amounted to 0.398. Then `CCCCCCCCCCC(O)C1C=CC2C(=O)N(C)C(=O)C2N1NC(=O)OC(C)(C)C` (stereo unspecified), with 0.445.
